From PubChem BioAssay AID463173 (ICCB-Longwood Screening Facility, Harvard Medical School, 2010)
Hit rate of the full screen: of about 52,000 compounds, about 4,300 (8.3%) were called active. This is one part of a sample in which actives are shown more often than they occur. Rule as the data show it: active = survival mostly below about 52% (no sharp cut-off); inactive = mostly above about 56%.

The compounds below were run on DeltatarO mutant (assay: growth inhibition of S. aureus wild type versus tarO mutant, primary screen, teichoic acid synthesis inhibitors, RN4220, OD600 (AID 463173)). Conditions: OD600, 18 h, stronger effect = lower value, screened at 18.75 µg/mL (by protocol).

SMILES	survival
Cc1cccc(N2C(=O)C(CC(=O)Nc3cccc(F)c3)N(CCc3ccncc3)C2=O)c1 (centres undefined)	75% (inactive)
Cc1c(C(=O)Nc2ccc(-n3c(C)nc4ccccc4c3=O)cc2)cccc1[N+](=O)[O-]	99% (inactive)
Cc1cc(C)cc(NC(=O)Cn2c(C)cc(C)c(C#N)c2=O)c1	89% (inactive)
CCc1cccc(NC(=O)c2c(N3CCCC3=O)c3cc(C)ccc3n2C)c1	74% (inactive)
Cc1[nH]c2ccccc2c1C1N2CC3(C)CN1CC(C)(C2)C3=O (centres undefined)	77% (inactive)
COc1cc(CNc2ccc3[nH]c(=O)[nH]c3c2)cc(Br)c1OCc1ccc(F)cc1	99% (inactive)
O=C(NCc1cccnc1)C(=O)NCC(c1cccnc1)N1CCN(c2ccccc2)CC1 (centres undefined)	53% (inactive)
CCOc1ccc(CNC(=O)C2CCCN(c3nn4cc(-c5ccc(OC)cc5)nc4s3)C2)cc1 (centres undefined)	99% (inactive)
Cn1ccc2cc(S(=O)(=O)N3CCN(C(=O)Nc4ccc(F)cc4F)CC3)ccc21	70% (inactive)
Oc1ccc(Nc2nc(-c3ccc(O)cc3)cs2)cc1	1% (active)
Cc1ccc(-n2nc(C)c3c(C(F)(F)F)cc(-c4cccnc4)nc32)cc1Cl	53% (inactive)
COc1ccc(OC)c(C(=O)CN2C(=O)N(c3ccc(C)cc3)S(=O)(=O)c3ccccc32)c1	89% (inactive)
Cc1ccc(Cc2cn3cc(-c4ccccc4)nc3s2)cc1	66% (inactive)
COc1cc(Cl)c(C)cc1NC(=O)c1cc2c(s1)-c1c(C)cccc1OC2	90% (inactive)
Cc1ccc(NC(=O)c2ccc(=O)n(CC(=O)Nc3cccc(C)c3)n2)cc1	72% (inactive)
O=C(COC(=O)c1ccccn1)Nc1ccccc1	101% (inactive)
CCOc1ccc(NC(=O)c2cnn3c2NC(c2ccccc2)=CC3c2cccc(OC)c2OC)cc1 (centres undefined)	62% (inactive)
Cc1ccc(NC(=O)c2oc3ccc4c(c3c2C)C(=O)CC(C)(C)O4)c(C)c1	83% (inactive)
O=C(Nc1ccccc1C(F)(F)F)c1cc(-c2ccc3c(c2)OCCO3)on1	117% (inactive)
CCc1c(-c2ccccc2)nc2ccccc2c1C(=O)NCCc1ccccc1	70% (inactive)

SMILES	survival
COc1ccc2c(CNCCc3ccco3)c(C(=O)O)n(Cc3ccccc3)c2c1	101% (inactive)
N#Cc1nc(/C=C/c2ccc(F)cc2)oc1N1CCCCC1	93% (inactive)
O=C(c1cc2ccccc2oc1=O)N(Cc1ccc(F)cc1)C1CC1	88% (inactive)
O=C(NCC(c1cccnc1)N1CCc2ccccc2C1)c1ccc(F)c(F)c1 (centres undefined)	70% (inactive)
CCOCCc1nn2c(=O)cc(COC(=O)c3ccco3)nc2s1	88% (inactive)
COC(=O)c1ccccc1NC(=O)CN1C(=O)COc2ccc(Cl)cc21	38% (active)
C=C(C)c1cccc(C(C)(C)NC(=O)NC2CC(C)(C)NC(C)(C)C2)c1	107% (inactive)
CCOC(=O)COc1ccc(C)cc1C(=O)c1ccn2nc(-c3ccc(F)cc3)cc2n1	69% (inactive)
Cc1ccc2c(c1)N(C(=O)NCc1ccccc1)CCO2	79% (inactive)
COc1ccc(CNC(=O)C2CCCCN2S(=O)(=O)c2ccc(F)cc2)cc1 (centres undefined)	95% (inactive)
CCN(C(=O)CCc1nc(-c2ccc(C)cc2)no1)c1cccc(Cl)c1	-5% (active)
COc1ccc(Cl)cc1NC(=O)Cn1cc(S(=O)(=O)Cc2cccc(Cl)c2)c2ccccc21	83% (inactive)
CCOc1ccc(C(=O)NCc2ccc3c(c2)CCN3C(=O)c2ccccc2)cc1	-2% (active)
CCOC(=O)c1c(SCC(=O)Nc2cccc(C)c2C)nc(=O)[nH]c1C	67% (inactive)
Cc1ccccc1Oc1nc2c(c(=O)n(C)c(=O)n2C)n1Cc1ccc(Br)cc1	143% (inactive)
CC1Cc2cc(S(=O)(=O)CCC(=O)NCc3ccccc3Cl)ccc2N1C(=O)C1CC1 (centres undefined)	89% (inactive)
O=C(O)c1ccc(-c2cccc(Cl)c2)o1	67% (inactive)
CCOc1ccc(NC(=O)N(C)CCc2c(C)nn(C)c2C)cc1	74% (inactive)
Cc1ccc(Nc2c(-c3ccncc3)nc3ccc(C)cn23)cc1	102% (inactive)
COc1ccc(CNC(=O)c2cc3c(=O)n(C)c4ccccc4c3n2C)c(OC)c1	50% (inactive)

SMILES	survival
CN(C)c1ccc(C(CNS(=O)(=O)c2ccc(F)cc2F)N2CCOCC2)cc1 (centres undefined)	69% (inactive)
O=C(/C=C/c1cn(CC(O)CN2CCCCCC2)c2ccccc12)c1ccc(Br)cc1 (centres undefined)	-3% (active)
CCc1ccccc1NC(=O)Cn1c(=O)ccc2cc(S(=O)(=O)N3CCCC3)ccc21	46% (active)
Cc1ccc(CNC(=O)c2nc(S(=O)(=O)Cc3ccc(C)cc3)ncc2Cl)cc1	41% (active)
Cc1ccc(-n2nnnc2CNC(=O)c2ccc(F)cc2)cc1C	106% (inactive)
Cn1c(SCC(N)=O)nnc1-c1ccc(S(=O)(=O)N2CCCC2)cc1	79% (inactive)
Cc1cc(-c2ccc(S(=O)(=O)Nc3cccc(Cl)c3C)cc2)on1	94% (inactive)
O=C(Cn1c(=O)n(-c2ccc(Cl)cc2)c(=O)c2c3c(sc21)CCCCC3)Nc1cccc(Cl)c1	84% (inactive)
C/C=C/C(=O)Nc1ccc(Cl)c(Cl)c1	70% (inactive)
CCOc1ccc(NS(=O)(=O)c2ccc3[nH]cc(C(=O)N(C)C4CCCCC4)c(=O)c3c2)cc1	76% (inactive)
COc1ccc(NC(=O)Cc2coc3cc(C)cc(C)c23)c(OC)c1	60% (inactive)
COc1ccc(NC(=O)c2sc3nc(C(F)(F)F)cc(C)c3c2N)cc1OC	140% (inactive)
CC(C)CC(=O)Nc1nnc(S(=O)(=O)N(CC(C)C)c2ccccc2)s1	111% (inactive)
O=C(c1cccc(Cl)c1)n1nc(-c2cccnc2)nc1NCc1ccccc1	53% (inactive)
CC(=O)Nc1ccc(NC(=O)CCCn2nc(C)c3sc4ccccc4c3c2=O)cc1	83% (inactive)
COc1ccccc1CNC(=O)CN1C(=O)COc2ccc(S(=O)(=O)N3CCC(C)CC3)cc21	76% (inactive)
Cc1ccc(N(CC(C)C)S(=O)(=O)c2nnc(NC(=O)C(C)C)s2)cc1	72% (inactive)
CCc1cccc(NC(c2nnc(-c3ccccc3)o2)c2ccc(F)cc2Cl)c1 (centres undefined)	83% (inactive)
COc1ccccc1/C=C/c1nc(C#N)c(NCC(C)C)o1	47% (active)
